About 83,000 compounds went through this panel and 20% of them were active in at least one assay; those are over-represented in the sample as a whole.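 A percent growth of 40 corresponds to 60% growth inhibition; 0 means no net growth; -100 means all cells died. Active threshold: below 10.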 A number with no mark means an inactive call. Active and inactive are the calls of the source.

Assay in all cases: NCI-60 one-dose screen, 48 h (100 = growth as untreated, 0 = no growth, -100 = all killed)
Settings in all cases: 10 µM

For assay [1], the system named is T-47D breast.
Assay [2] concerns BT-549 breast.
Assay [3] has as its system MDA-MB-435 melanoma.
The subject of assay [4] is SW-620 colon.
The test system of assay [5] is MCF7 breast.
The test system of assay [6] is HCT-116 colon.
Assay [7] concerns HCC-2998 colon.
The subject of assay [8] is KM12 colon.

Take `N#C/C(=C\N1C(=O)/C(=C/c2cccc([N+](=O)[O-])c2)SC1=S)c1nc2ccccc2s1`: the growth in assay [1] was 54.7%; in assay [2] it was 78.3%; in assay [3], 76.2%; in assay [4], 105%; in assay [5] it was 70.9%; in assay [6], 81.6%. Besides, in assay [7], the growth was 100%.
As for `COc1cc(-c2cc(-c3cc(OC)c(OC)c(OC)c3)nc3nc(N)[nH]c(=O)c23)ccc1Oc1ccnc2cc(Cl)ccc12`, the growth in assay [1] was 30.3%; in assay [2], 34.9%; in assay [3], -57.6% (active); in assay [4], 19.6%; in assay [5] it was 17.4%; in assay [6], 16.1%. Also, in assay [7], the growth was 56.9%.
As for `NC(N)=NS(=O)(=O)c1ccc(Nc2ccc3nnc(-c4ccncc4)n3n2)cc1`, the growth in assay [1] is 96.4%; in assay [2] it was 112%; in assay [3] it was 110%; in assay [4], 97.6%; in assay [5], 91.3%; in assay [6], 100%.
With `CCCCC(CC#N)(CCC)CCC`, the growth in assay [1] was 100%; in assay [2], 98.5%; in assay [3] it was 99.4%; in assay [4] it was 108%; in assay [5], 98.4%; in assay [6], 106%. Also, in assay [7], the growth was 96.3%.
On to `COc1cc(-c2nc3ccccc3[nH]2)ccc1OCc1nnc(-c2ccc(Br)cc2)o1`, for which the growth in assay [1] was 68.4%; in assay [2], 98.4%; in assay [3], 81%; in assay [4], 102%; in assay [5], 53.6%; in assay [6], 59.9%. The growth in assay [7] is 102%.
For `CS(=O)(=O)Nc1ccc([N+](=O)[O-])cc1Oc1ccccc1`, the growth in assay [1] was 84%; in assay [2], 109%; in assay [3], 101%; in assay [4] it was 104%; in assay [5], 102%; in assay [6] it was 100%. In addition, the growth in assay [7] was 93%.
For `COc1ccc(-c2nc(NC(=O)CS(=O)(=O)c3ccc(F)cc3)sc2C)cc1`, the growth was 33.2% in assay [1]; 66.3% in assay [2]; 75% in assay [3]; 50.9% in assay [4]; 57.9% in assay [5]; 44.7% in assay [6]. The growth in assay [7] was 47.4%.
Turning to `COc1cc(/C=C2\C(=O)Nc3cc(C)c(O)cc32)cc(OC)c1OC`, the growth was 39.2% in assay [1]; 42.3% in assay [2]; -34.5% (active) in assay [3]; 55.1% in assay [4]; 25.7% in assay [5]; 56.8% in assay [6].
In the case of `COc1ccc(NC(=O)c2sc3nc4c(cc3c2N)C(O)CCC4)cc1` (stereo not drawn), the growth is 93.9% in assay [1]; 97.4% in assay [2]; 84.6% in assay [3]; 95.8% in assay [4]; 89.6% in assay [5]; 104% in assay [6]. Also, the growth in assay [7] was 113%.
Turning to `CCCCCC(CCC)COC(=O)c1ccc(OC)cc1` (stereo not drawn), the growth in assay [1] is 87.7%; in assay [2], 104%; in assay [3], 106%; in assay [4], 104%; in assay [5] it was 92.5%; in assay [6], 100%. In assay [7], the growth was 99.5%.
Regarding `COc1ccc(-c2nc(-c3nc4ccc(C)cc4[nH]3)c3ccccn23)cc1`, the growth in assay [1] is 19.3%; in assay [2] it was 68.1%; in assay [3] it was 62.9%; in assay [4] it was 61.2%; in assay [5], 35%; in assay [6], 41.1%. The growth in assay [7] was 36.4%.
On to `CCC1(C)OC(=O)NC1=O` (stereo not drawn), for which the growth in assay [1] was 93.8%; in assay [2], 93.3%; in assay [3], 112%; in assay [4], 110%; in assay [5], 97.7%; in assay [6] it was 87.7%. Besides, in assay [7], the growth is 99%.
For `COc1ccc(-c2nc(-c3nc4ccc(OC)cc4[nH]3)c3ccccn23)cc1`, the growth in assay [1] is 36.7%; in assay [2], 77.6%; in assay [3], 81.5%; in assay [4], 93.3%; in assay [5] it was 69.4%; in assay [6] it was 66.4%. Also, in assay [7], the growth was 86.4%.
Regarding `S=C(Cc1ccc(-c2ccccc2)cc1)N1CCOCC1`, the growth in assay [1] was 85.5%; in assay [2], 96.6%; in assay [3], 98.6%; in assay [4], 103%; in assay [5] it was 95.3%; in assay [6] it was 98.6%.
With `CN1/C(=C\C(I)C(I)C2=[N+](C)c3ccccc3C2(C)C)C(C)(C)c2ccccc21` (stereo not drawn), the growth is -0.299% (active) in assay [1]; 13.3% in assay [2]; 11.8% in assay [3]; 16.1% in assay [4]; 4.83% (active) in assay [5]; 9.19% (active) in assay [6]. In assay [7], the growth was 12.6%.
On to `COc1ccc(C2=NNC(c3sc(Cl)nc3Cl)C2)cc1` (stereo not drawn), for which the growth in assay [1] was 27.9%; in assay [2], 53.3%; in assay [3], 80%; in assay [4], 29.1%; in assay [5] it was 40.8%; in assay [6], 28%. Also, in assay [7], the growth was 72.1%.
Consider `C/C(=N/NC(=O)c1sc(=S)n(C)c1N)c1cc2cc(Cl)ccc2o1`, for which the growth is 80.4% in assay [1]; 113% in assay [2]; 95.7% in assay [3]; 44.3% in assay [4]; 82.7% in assay [5]; 103% in assay [6].
With `Cc1nc(N)sc1Sc1nc2ccc(Cl)cc2c(=O)n1-c1ccc(Oc2ccccc2)cc1`, the growth in assay [1] was 75.5%; in assay [2], 63.2%; in assay [3], 88.1%; in assay [4] it was 66.1%; in assay [5] it was 87.4%; in assay [6] it was 33.3%. Also, in assay [7], the growth was 74.1%.
`COc1ccc(-c2csc(-c3cc(Cl)cc(Cl)c3Cl)n2)cc1`: the growth in assay [1] is 50.6%; in assay [2], 102%; in assay [3], 80.7%; in assay [4], 46.4%; in assay [5] it was 56.2%; in assay [6], 108%.
As for `Nc1c(C(=O)NC2CCCCC2)sc2nc3c(cc12)C(=O)CCC3`, the growth was 94.2% in assay [1]; 95.4% in assay [2]; 54.7% in assay [3]; 98.8% in assay [4]; 83.2% in assay [5]; 102% in assay [6]. In addition, the growth in assay [7] is 121%.
On to `Cc1ccc(-n2nnc3c(sc4ccccc43)c2=O)cc1`, for which the growth is 64.2% in assay [1]; 81.4% in assay [2]; 59% in assay [3]; 58.6% in assay [4]; 81.2% in assay [5]; 3.11% (active) in assay [6]. In assay [7], the growth was 70.8%.
In the case of `COc1ccc(-c2[nH]ncc2/C=C/c2cc(C(F)(F)F)[nH]c(=O)n2)cc1`, the growth was 75.9% in assay [1]; 80.4% in assay [2]; 97.8% in assay [3]; 98.4% in assay [4]; 91.2% in assay [5]; 100% in assay [6]. Moreover, the growth in assay [7] is 103%.
Regarding `Brc1ccc(-c2cn3ccnc3c(-c3ccc(Br)cc3)n2)cc1`, the growth in assay [1] was 37.2%; in assay [2] it was 17.6%; in assay [3] it was 3.08% (active); in assay [4], 25.4%; in assay [5] it was 22%; in assay [6], 30%. Also, the growth in assay [7] is 60.2%.
For the compound `NS(=O)(=O)c1ccc(N2N=C(c3ccc(-c4ccccc4)cc3)CC2c2ccc(Cl)cc2)cc1` (stereo not drawn), the growth is 74.6% in assay [1]; 116% in assay [2]; 77.4% in assay [3]; 93.2% in assay [4]; 62.6% in assay [5]; 50.4% in assay [6]. Besides, in assay [7], the growth was 89.3%.
Take `Cn1c([N+](=O)[O-])cnc1C=C1C(=O)c2ccccc2C1=O`: the growth in assay [1] was 65.4%; in assay [2], 25%; in assay [3], 11.8%; in assay [4], 29%; in assay [5], 37.8%; in assay [6] it was 20.7%. Also, the growth in assay [7] was 88.2%.
As to `Cn1c([N+](=O)[O-])cnc1/C=C1\Oc2ccc(Br)cc2C1=O`, the growth was 65.9% in assay [1]; -41% (active) in assay [2]; -65.8% (active) in assay [3]; -65.3% (active) in assay [4]; 3.52% (active) in assay [5]; -27.1% (active) in assay [6]. Also, the growth in assay [7] is -51.7% (active).
With `Nc1cc2c(cc1Cl)-c1ccc(Cl)cc1C2=O`, the growth in assay [1] was 59.6%; in assay [2], 100%; in assay [3], 103%; in assay [4], 95.8%; in assay [5], 42.1%; in assay [6], 76.4%.
For `CCCCCCCCCCN=C(c1ccc(N(C)C)cc1)c1ccc(N(C)C)cc1`, the growth in assay [1] is 20.7%; in assay [2], 38.1%; in assay [3], -14.2% (active); in assay [4], 16.8%; in assay [5], 11.9%; in assay [6] it was 15.3%. The growth in assay [7] is 52.6%.
On to `COc1ccc(Cn2cc3c(c2-c2cc(OC)c(OC)c(OC)c2)CCc2cnoc2-3)cc1[N+](=O)[O-]`, for which the growth in assay [1] was 40%; in assay [2], 51.9%; in assay [3], -53.9% (active); in assay [4], 26.6%; in assay [5] it was 26.6%; in assay [6], 19.4%. The growth in assay [7] is 18%.
As for `N=C(N)c1ccc(-c2ccc(-c3cccs3)s2)nc1`, the growth in assay [1] is 43%; in assay [2] it was 91%; in assay [3], 44.5%; in assay [4], 22.4%; in assay [5] it was 17.8%; in assay [6], 18.5%.
For the compound `O=C(COc1ccc(-c2nc3ccccc3[nH]2)cc1)N=Nc1c(O)[nH]c2ccccc12`, the growth in assay [1] is 59%; in assay [2] it was 106%; in assay [3] it was 69.8%; in assay [4], 85.6%; in assay [5] it was 42.5%; in assay [6], 40.9%.
In the case of `CCCCCC(=O)N1c2ccccc2NC2=C(C(=O)CC(c3ccc(OC)c(OC)c3)C2)C1c1ccc(C(F)(F)F)cc1` (stereo not drawn), the growth is 36.9% in assay [1]; 75.9% in assay [2]; 62.4% in assay [3]; 68.8% in assay [4]; 50.2% in assay [5]; 39.3% in assay [6]. The growth in assay [7] was 81.2%.
In the case of `CCN(CC)CC(O)Cc1ccc(OC)cc1` (stereo not drawn), the growth was 104% in assay [1]; 121% in assay [2]; 102% in assay [3]; 114% in assay [4]; 111% in assay [5]; 111% in assay [6]. In assay [7], the growth is 111%.
Regarding `C#Cc1ccc(-n2c(/C=C/c3cc(OC)c(OC)c(OC)c3)nc3ncccc3c2=O)cc1`, the growth in assay [1] is 58.9%; in assay [2], 59.7%; in assay [3] it was -9.47% (active); in assay [4] it was 49.1%; in assay [5], 25%; in assay [6] it was 54.2%. Further, the growth in assay [7] is 91%.
On to `O=C1c2cc(Cl)ccc2-c2c(O)cc(Cl)cc21`, for which the growth was 63.9% in assay [1]; 100% in assay [2]; 106% in assay [3]; 82.7% in assay [4]; 77% in assay [5]; 22.2% in assay [6]. Moreover, the growth in assay [7] was 105%.
Turning to `O=C(CCCC(=O)N/N=C/c1cc(Cl)ccc1O)N/N=C\c1cc(Cl)ccc1O`, the growth in assay [1] is 24.1%; in assay [2] it was 29.2%; in assay [3], 45.1%; in assay [4], 30.9%; in assay [5], 14.3%; in assay [6], 24.7%.
For `COc1ccc(Nc2nc(NCc3ccccc3)c3ccccc3n2)cc1`, the growth in assay [1] was 45.6%; in assay [2], 82.9%; in assay [3], 84.2%; in assay [4], 68.2%; in assay [5] it was 67.4%; in assay [6], 29.8%. For the same compound, the growth in assay [7] was 91.5%.
Turning to `Cc1nn2c(/C=C3/C(=O)Nc4ccc(Cl)cc43)c(-c3ccccc3)nc2s1`, the growth in assay [1] is -1.58% (active); in assay [2], 48.8%; in assay [3], 44.4%; in assay [4], 44.2%; in assay [5], 38.5%; in assay [6], 7.12% (active). For the same compound, the results for the growth in assay [7] and in assay [8] were 102% and 59.1%, respectively.
